Source: PubChem (several laboratories)
FadD28 binding – blocks FadD28 binding to the bisubstrate probe; fluorescence polarization; inhibition, % at 12.5 µM; actives 0.22% (n = 360,000); AID 588549; in the data active means inhibition above about 8.5%, passing the limit was not always enough; inconclusive means no clear call, values can overlap the other calls
Mtb betalactam – beta-lactam sensitization of Mtb H37Rv | M. tuberculosis H37Rv growth with meropenem, percent inhibition | inhibition, % at 25 µM | actives 0.27% (n = 330,000); call rule not given here;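 further: growth measured after seven days incubation then overnight dye step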
UGM FP inh – inhibitors of M. tuberculosis UDP-galactopyranose mutase; P9WIQ1; purified UGM, fluorescence polarization probe displacement; inhibition, % at 10 µM; actives 0.06% (n = 320,000); in the data active means inhibition above about 10%, passing the limit was not always enough; inconclusive means no clear call, values can overlap the other calls
Target sequence (P9WIQ1 whole entry, looked up): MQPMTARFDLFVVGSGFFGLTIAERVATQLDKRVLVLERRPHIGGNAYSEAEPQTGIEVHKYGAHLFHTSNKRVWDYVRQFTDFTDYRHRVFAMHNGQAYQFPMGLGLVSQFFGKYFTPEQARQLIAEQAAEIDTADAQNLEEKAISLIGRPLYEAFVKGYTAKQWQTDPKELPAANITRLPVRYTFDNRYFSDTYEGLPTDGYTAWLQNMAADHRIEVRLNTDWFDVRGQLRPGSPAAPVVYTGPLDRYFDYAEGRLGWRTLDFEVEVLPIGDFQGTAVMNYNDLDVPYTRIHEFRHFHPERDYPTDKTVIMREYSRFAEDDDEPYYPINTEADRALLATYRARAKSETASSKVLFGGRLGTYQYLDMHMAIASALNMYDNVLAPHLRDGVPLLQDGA
Rv3671c inh – Rv3671c (M. tuberculosis) protease inhibition | P9WHR9 | inhibition, % at 5.96 µM | actives 0.048% (n = 320,000); in the data active means inhibition above about 38%;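 further: extracellular domain of Rv3671c used as enzyme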
Mtb hypoxia rep – reduces hypoxia-regulated biosensor signal in M. tuberculosis | M. tuberculosis hypoxia-regulated fluorescent reporter, fluorescence | fluorescence inhibition, % (concentration not given with the values) | actives 0.1% (n = 300,000) | AID 1159583; in the data active means fluorescence inhibition mostly above about 23%, no sharp cut-off; inactive means mostly below about 17%
RecA intein inh – inhibitors of M. tuberculosis RecA intein splicing; inhibition, % (no concentration beside the values); P9WHJ3; actives 0.75% (n = 290,000); cell-free RecA intein splicing, fluorescence; AID 2221; in the data active means inhibition above about 30%; inconclusive means no clear call, values can overlap the other calls
A number is an active result; – = inactive; ? = inconclusive; · = no result given. Sampled rows, rich in hits. Any-hit rate of the full collection: about 0.92%.

SMILES	FadD28 binding	Mtb betalactam	UGM FP inh	Rv3671c inh	Mtb hypoxia rep	RecA intein inh
O=C(O)c1ccc(NN=C/C=C/c2ccc([N+](=O)[O-])o2)cc1	·	·	·	·	68.3	·
C=CCOc1ccc(/C=C2\C(=N)N3N=C(S(=O)(=O)CC)SC3=NC2=O)cc1OC	–	–	–	–	47.6	–
CCOc1cc(C=NNc2cc(C)nc(-n3nc(C)cc3C)n2)ccc1O	·	·	·	·	39	·
COCc1[nH]nc2c1C(c1ccccc1F)C(C#N)=C(N)O2 (stereo not drawn)	–	–	–	–	–	35.0
COc1ccc(OC)c(C2C(C#N)=C(N)Oc3cc(C)[nH]c(=O)c32)c1 (stereo not drawn)	–	–	–	–	–	–
COc1ccc(-c2sc3cc4c(cc3c2C#CCO)OCO4)cc1	–	–	–	–	–	·
COc1ccc(S(=O)(=O)Nc2cccc3ccc(O)cc23)cc1	–	–	–	–	–	–
CCOC(=O)c1cc(S(=O)(=O)N2CCN(c3ccccc3OC)CC2)cn1C	–	–	–	–	–	–
Nc1ccc(S(=O)(=O)NC2=NCCCCC2)cc1N	–	–	–	–	–	–
N#C/C(=C\c1c(Cl)cccc1Cl)c1nc2ccccc2o1	–	–	–	–	–	–
COc1ccccc1Nc1ccc2c(O)cc(S(=O)(=O)O)cc2c1	69.7	·	·	·	–	·
Cc1ccc(NC(=O)N2CCCc3ccccc32)cc1	–	–	–	–	–	–
N#CC1=C(N)C2=C(N3CCCCC3)CCCC2C1(C#N)C#N (stereo not drawn)	46	–	–	–	–	–
C=CCOc1ccc(CNc2ccc3[nH]c(=O)[nH]c3c2)cc1OC	–	·	·	·	–	·
CC(=O)N1N=C(c2ccco2)CC1c1cccs1 (stereo not drawn)	–	–	–	–	–	–
CCOc1cccc(C2C(C(=O)c3ccc(C)o3)=C(O)C(=O)N2c2nccs2)c1 (stereo not drawn)	–	–	16.0	–	·	–
Cc1cccc(NC(=O)Cn2c(=O)oc3ccccc32)n1	20	?	–	–	–	–
COc1ccc(CCNC(=O)c2cc(-c3ccccn3)nc3ccccc23)cc1	–	–	–	–	30	·
CCOC(=O)Cc1[nH]nc2c1C(c1ccsc1)C(C#N)=C(N)O2 (stereo not drawn)	–	–	–	–	–	57.3
CCN(c1ccccc1)S(=O)(=O)c1ccc(Cl)c(NC(=O)COC(=O)c2cc(O)c3ccccc3c2O)c1	·	–	–	–	·	80
N#CCn1c(CCl)nc2ccccc2c1=O	–	–	–	–	·	38
CC(=NC1CC1)c1c(-c2ccccc2)[nH]n(-c2nc3ccccc3s2)c1=O	–	–	–	–	–	–
Cc1cc2nc3c(=O)[nH]c(=S)[nH]c3nc2cc1NC(=O)C(F)(F)F	–	–	18.8	–	–	–
O=S(=O)(O)c1ccc(O)c2cc(Nc3ccccc3)ccc12	59.0	·	·	·	–	·
O=C(NN1C(=O)/C(=C/c2ccc(O)cc2)SC1=S)c1cccc(O)c1	19.1	–	–	–	–	–
SMILES	FadD28 binding	Mtb betalactam	UGM FP inh	Rv3671c inh	Mtb hypoxia rep	RecA intein inh
CN(C(=O)COc1ccc(Cl)cc1Cl)C1(C)CCS(=O)(=O)C1 (stereo not drawn)	–	–	–	–	–	–
CC(C)[C@H]1C(=O)N2CCC[C@H]2[C@]2(O)O[C@](NC(=O)[C@@H]3C=C4c5cccc6[nH]cc(c56)C[C@H]4N(C)C3)(C(C)C)C(=O)N12	–	–	–	–	·	35
Nc1ccc2nc3c(=O)n(C4CCCCC4)c(=O)[nH]c3nc2c1	–	–	36	–	–	–
CC(C)(C)c1nnc(NN=Cc2ccccc2O)n(N)c1=O	·	·	·	·	–	·
CC(/C=C1\SC(=S)N(NC(=O)c2cccc(O)c2)C1=O)=C\c1ccccc1	–	–	–	–	–	31.3
CCn1nc([N+](=O)[O-])c(C(C#N)c2nc3cc(C(F)(F)F)ccc3s2)c(Cl)c1=O (stereo not drawn)	45.4	–	–	–	–	–
O=C(CCN1C(=O)/C(=C\c2ccccc2F)SC1=S)Nc1ccc(C(=O)O)c(O)c1	–	–	–	–	·	32
Cc1cc(C(=O)OCC(=O)Nc2c(Cl)cccc2Cl)c(C)o1	–	–	10	–	–	·
O=C(NN1C(=O)/C(=C/c2ccc(O)cc2)SC1=S)c1ccccc1O	18.9	–	–	–	–	–
COc1cc(/C=C2/C(=O)N(c3ccc(C(=O)O)cc3)N=C2C)cc(OC)c1O	–	–	–	·	–	–
Cc1cc(S(=O)(=O)Nc2c(C)ccc3nsnc23)ccc1F	–	?	–	–	–	–
CCOC(=O)C1CCN(C(=S)Nc2ccc(C)cc2)CC1	–	–	–	–	–	·
Cc1ccc(S(=O)(=O)Nn2c(C)ccc2C)cc1	–	–	–	–	·	–
Cc1cccc(NC(=O)COC(=O)c2cc(C)oc2C)c1	–	–	–	–	–	–
CC(=NNC(N)=S)C1(C)CC2(CC(C)(C)OC2=O)C(=O)O1 (stereo not drawn)	·	·	·	·	–	·
O=C(CS(=O)c1cccc(Cl)c1)Nc1ccccc1Cl (stereo not drawn)	–	–	–	–	–	–
CCOc1ccc(NC(=S)Nc2ccc3nsnc3c2)cc1	–	–	–	–	·	–
O=C(CCCCCn1c(=S)[nH]c2cc3c(cc2c1=O)OCO3)N1CCN(C(=O)c2ccco2)CC1	–	–	–	–	–	–
O=C(/C=C/c1ccccc1)c1ccc2c3c(cccc13)CC2	–	–	–	–	–	34
COCCOC(=O)C1=C(C)OC(N)=C(C#N)C1c1ccc2c(c1)OCO2 (stereo not drawn)	–	–	–	–	–	–
Cc1cc2nc(Sc3c([N+](=O)[O-])nc(C)n3Cc3ccccc3)[nH]c2cc1C	–	–	–	–	–	46
COC(=O)/C(=C1/Oc2cc(C)oc(=O)c2S1)C(F)(F)F	–	–	–	–	·	44
CCC1CCC(C(=O)NNC(=O)c2cc(-c3ccco3)[nH]n2)CC1 (stereo not drawn)	11.4	–	–	–	·	–
COc1cc(/C=C/c2ccc3c([N+](=O)[O-])cccc3n2)ccc1OCC(=O)O	–	–	–	–	76.9	–
Cc1ccc(-c2nonc2NC(=O)c2ccco2)cc1	–	–	–	–	–	–
